In PubChem BioAssay AID1159580 (chemical genetic matrix, 2015):
Where “and” joins values, the source holds several entries; their conditions need not be identical. Identical values can stand only once. About 2,000 (36%) of roughly 5,500 compounds were called active. Not shown: some 18% with an inconclusive outcome. Rule as the data show it: active = normalized growth mostly below about 0.91 (no sharp cut-off); inconclusive = no clear call, values can overlap the other calls; inactive = mostly above about 0.92. The list shows a part of the results.

Test: chemical genetic growth profiling, strain panel (AID 1159580);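 also: tested at 20 µM; growth read once vehicle control cultures reached saturation at 30 °C; 1 = growth at the plate median or of vehicle wells; lower values mean less growth of the strain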
Conditions: S. cerevisiae deletion strains, growth OD

Measured: normalized growth

CCCCCCCCCCCCC[N+](C)(C)Cc1ccccc1
active: locus YAL013W, strain DEP1, active compounds read low 0.0555 | locus YAL021C, strain ccr4, active compounds read low 0.0637 | locus YAL026C, strain drs2, active compounds read low 0.0609 | locus YAL030W, strain snc1, active compounds read low 0.0556 | locus YBL061C, strain skt5, active compounds read low 0.0585 | locus YBR009C, strain hhf1, active compounds read low 0.0639 | locus YBR021W, strain FUR4, active compounds read low 0.0876 | locus YBR023C, strain chs3, active compounds read low 0.0617 | locus YBR171W, strain sec66, active compounds read low 0.0746 | locus YBR229C, strain ROT2, active compounds read low 0.0463 | locus YBR231C, strain swc5, active compounds read low 0.0605 | locus YBR279W, strain paf1, active compounds read low 0.0571 | locus YCL011C, strain gbp2, active compounds read low 0.0555 | locus YCL016C, strain dcc1, active compounds read low 0.0666 | locus YCL029C, strain bik1, active compounds read low 0.0604 | locus YCL069W, strain vba3, active compounds read low 0.0638 | locus YCR088W, strain abp1, active compounds read low 0.059 | locus YDL005C, strain med2, active compounds read low 0.073 | locus YDL035C, strain GPR1, active compounds read low 0.0501 | locus YDL040C, strain nat1, active compounds read low 0.0568 | locus YDL074C, strain BRE1, active compounds read low 0.078 | locus YDL101C, strain DUN1, active compounds read low 0.0549 | locus YDL134C, strain PPH21, active compounds read low 0.0476 | locus YDL185W, strain tfp1, active compounds read low 0.0592 | locus YDL192W, strain arf1, active compounds read low 0.0605 | locus YDR001C, strain nth1, active compounds read low 0.0567 | locus YDR069C, strain doa4, active compounds read low 0.0672 | locus YDR101C, strain arx1, active compounds read low 0.0615 | locus YDR137W, strain rgp1, active compounds read low 0.12 | locus YDR159W, strain sac3, active compounds read low 0.0884 | locus YDR162C, strain NBP2, active compounds read low 0.0468 | locus YDR195W, strain ref2 0.118 | locus YDR297W, strain sur2, active compounds read low 0.0581 | locus YDR318W, strain mcm21, active compounds read low 0.063 | locus YDR334W, strain swr1, active compounds read low 0.0601 | locus YDR335W, strain msn5, active compounds read low 0.0563 | locus YDR388W, active compounds read low 0.0567 | locus YDR392W, strain spt3, active compounds read low 0.0701 | locus YDR502C, strain sam2, active compounds read low 0.0651 | locus YEL003W, strain gim4, active compounds read low 0.0517 | locus YEL037C, strain rad23, active compounds read low 0.0542 | locus YEL061C, strain CIN8 (second series), active compounds read low 0.0587 | locus YEL061C, strain CIN8, active compounds read low 0.0483 | locus YER015W, strain faa2, active compounds read low 0.0622 | locus YER016W, strain bim1, active compounds read low 0.063 | locus YER110C, active compounds read low 0.0733 | locus YER111C, strain swi4, active compounds read low 0.0674 | locus YER155C, strain BEM2 (second series), active compounds read low 0.0862 | locus YER155C, strain BEM2, active compounds read low 0.0618 | locus YER167W, strain BCK2, active compounds read low 0.0502 | locus YFR010W, strain ubp6, active compounds read low 0.0662 | locus YGL078C, strain dbp3, active compounds read low 0.0681 | locus YGL086W, strain mad1, active compounds read low 0.0582 | locus YGL167C, strain pmr1, active compounds read low 0.0698 | locus YGL173C, strain kem1, active compounds read low 0.0657 | locus YGL227W, strain vid30, active compounds read low 0.0603 | locus YGL240W, strain doc1, active compounds read low 0.0764 | locus YGL248W, strain PDE1, active compounds read low 0.0462 | locus YGL253W, strain hxk2, active compounds read low 0.0524 | locus YGR078C, strain PAC10, active compounds read low 0.0524 | locus YGR135W, strain pre9, active compounds read low 0.0647 | locus YGR229C, strain SMI1, active compounds read low 0.0592 | locus YGR252W, strain gcn5, active compounds read low 0.206 | locus YHR013C, strain ard1, active compounds read low 0.102 | locus YHR027C, strain rpn1, active compounds read low 0.0626 | locus YHR030C, strain SLT2, active compounds read low 0.0492 and 0.104 | locus YHR079C, strain IRE1 (second series), active compounds read low 0.0567 | locus YHR079C, strain IRE1, active compounds read low 0.111 | locus YHR094C, strain hxt1, active compounds read low 0.058 | locus YHR129C, strain ARP1, active compounds read low 0.0544 | locus YHR142W, strain chs7, active compounds read low 0.0737 | locus YHR200W, strain rpn10, active compounds read low 0.0601 | locus YIL066C, strain RNR3, active compounds read low 0.0508 | locus YIL073C, strain SPO22, active compounds read low 0.129 | locus YIL125W, strain kgd1, active compounds read low 0.0665 | locus YIR030C, strain dcg1, active compounds read low 0.0594 | locus YJL092W, strain hpr5, active compounds read low 0.0601 | locus YJL095W, strain BCK1 (second series), active compounds read low 0.0575 | locus YJL095W, strain BCK1, active compounds read low 0.0546 and 0.0934 | locus YJL115W, strain asf1, active compounds read low 0.0698 | locus YJL129C, strain trk1, active compounds read low 0.0815 | locus YJL134W, strain LCB3, active compounds read low 0.0471 | locus YJL154C, strain vps35, active compounds read low 0.0584 | locus YJL164C, strain tpk1, active compounds read low 0.0596 | locus YJL166W, strain qcr8, active compounds read low 0.0642 | locus YJL168C, strain set2, active compounds read low 0.0571 | locus YJL187C, strain SWE1 (second series), active compounds read low 0.0466 | locus YJR043C, strain POL32, active compounds read low 0.0593 | locus YJR066W, strain TOR1, active compounds read low -0.000757
